An excerpt weighted towards active compounds, which were near 8.7% of everything screened.
AMA1 RON2 block – disrupts binding of P. falciparum AMA1 to RON2 | Potency, µM (highest dose often 58.2 µM), hits mostly inhibitors | AID 720542 | 360,000 tested, 0.2% active | AlphaScreen AMA1-biotinylated RON2 peptide binding; note: nearly all actives have a fitted effect of over 45% in size
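AMA1 (3D7) with his tag at 25 nM final met compounds first, then biotinylated RON2 peptide at 25 nM; detection used donor plus acceptor beads, 10 µg/mL apiece, read by AlphaScreen after 30 min at room temperature.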
Pf growth 48h – inhibits P. falciparum growth in the first generation, 48 h; AID 504832; P. falciparum luciferase growth in erythrocytes, 48 h; 310,000 tested, 5.9% active; Potency, µM (titrated, usually from 28.7 µM), usual class: inhibitors
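Firefly luciferase activity from engineered P. falciparum reports growth; inhibitors lower the luminescent signal. Cultures contained 2% hematocrit erythrocytes at 0.1% final parasitemia.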
VACV mCherry inh – vaccinia inhibition (mCherry reporter). Vaccinia virus mCherry reporter infection, fluorescence. Potency, µM (highest dose often 36.5 µM), usual class: inhibitors. 310,000 tested, 0.63% active; calls by dose curve; tested in A549 cells; note: nearly all actives have a fitted effect of over 35% in size
Pf growth 96h – P. falciparum growth inhibition at 96 hours; P. falciparum luciferase reporter growth, 96 h; 320,000 tested, 6.9% active; Potency, µM (top dose mostly 28.7 µM), hits mostly inhibitors; AID 504834
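Infected RBCs, 2% Hct / 0.05% parasitemia final; luciferase-reporter P. falciparum; cpd 96 h, 37 C, 5% CO2; luciferase detection reagent; luminescence.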
VACV Venus inh – inhibitors of vaccinia virus (Venus reporter) | Vaccinia virus Venus reporter expression, fluorescence | AID 720580 | Potency, µM (series often up to 36.5 µM), actives largely listed as inhibitors | 330,000 tested, 0.46% active; calls by dose curve; tested in A549 cells; note: nearly all actives have a fitted effect of over 30% in size
Numbers stand for hits; n = inactive; u = inconclusive; x = no result given; ! = a repeat was not active; [ ] = remark or other dose. Unless noted, calls come from the whole dose curve; as a rule, active = well fitted curve in the direction sought with a large enough effect; inconclusive = small, poorly fitted or top-dose-only effect, or another doubt; inactive = no such curve, though single readings can be large; an effect the other way counts as inactive or inconclusive.

SMILES	AMA1 RON2 block	Pf growth 48h	VACV mCherry inh	Pf growth 96h	VACV Venus inh
Cc1ccc(N(CC(=O)Nc2ccccc2-c2ccccc2)S(=O)(=O)c2ccccc2)cc1	n	u	x	6.57µM	u
CCOC(=O)c1c(S(=O)(=O)N2CCCC(C(=O)Nc3cccc(CC)c3)C2)c(C)n(CC)c1C (stereo not drawn)	x	x	n	x	n
CCC(Sc1ccc2nnc(CCNS(=O)(=O)c3ccc(OC)cc3)n2n1)C(=O)OC (stereo not drawn)	n	n	n	7.38µM	n
Cc1ccc(S(=O)(=O)n2nccc2-c2c(-c3ccc(Cl)cc3)noc2C)cc1	n	0.657µM	u	0.37µM	n[7.34 µM]
COc1nnc(-c2ccc(N3CCOCC3)c(NC(=O)c3ccco3)c2)c2ccccc12	n	7.4µM	x	n	n
Cc1ccc2c(c1)c1c(n2CCc2ccc(C)nc2)CCN(C)C1	x	14.7µM	x	2.08µM	x
Cc1cccc(N2CCN(c3nnnn3-c3ccccc3)CC2C)c1 (stereo not drawn)	n	x	n	5.9µM	n
COc1ccccc1C(C)Nc1ccc(S(=O)(=O)N2CCN(C)CC2)cc1[N+](=O)[O-] (stereo not drawn)	u	12µM	x	17µM	x
COc1ccc(C2C(C(C)=O)=C(C)Nc3ncnn32)c(OC)c1OC (stereo not drawn)	n	n	n	n	n
Cc1ccc(OC(=O)Nc2ccccc2)cc1	n	10.4µM	n	n	n
Cc1cc(C=O)c(C)n1-c1sc2c(c1C(=O)O)CCCC2	n	n	n	u	n
C=C1C(=O)O[C@@H]2C[C@@H](C)[C@@H]3C=CC(=O)[C@@]3(C)[C@@H](O)[C@H]12	n	0.828µM	u	1.04µM	10µM!
Cn1c(SCC(=O)NC2CCCCC2)nnc1-c1ccncc1	n	n	n	u	n
Cc1nc(C)n(CC(=O)NCC2Cc3cc(-c4ccsc4)cc(Cl)c3O2)n1 (stereo not drawn)	x	x	n	x	n
O=C(CCc1ccccc1)NC1(Cc2ccccc2)CCN(CCc2cccs2)C1=O (stereo not drawn)	n	u	n	u	n
CCCS(=O)(=O)Nc1ccc(N2CCCCC2)c(S(=O)(=O)Nc2ccccc2OC)c1	n	10µM	n	13µM	n
CCc1ccc(CN(C)Cc2nc(Cc3ccc(OC)c(OC)c3)no2)nc1	n	u	n	n	n
CC(=O)Nc1ccc(S(=O)(=O)NCCC(=O)OCc2csc(CC(=O)Nc3ccccc3C)n2)cc1	n	11.7µM	n	u	n
CN1CCN(c2nc(-c3ccccc3)ncc2S(=O)(=O)c2ccccc2)CC1	n	u	n	u	n
CC(=O)Nc1c(C)nn(-c2ccccc2)c1N1CCC(C(=O)NCc2ccc(Cl)cc2)CC1	x	x	n[7.34 µM]	x	n[7.34 µM]
Cc1ccc(CNC(=O)c2oc3ccc(S(=O)(=O)N4CCCC(C)C4)cc3c2C)cc1 (stereo not drawn)	x	x	n	x	n
COc1ccc(C(CNC(=O)c2ccco2)N2CCOCC2)cc1 (stereo not drawn)	n	n	x	n	x
COc1ccc(NC(=O)CNC(c2ccccc2)c2ccccc2)cc1Cl	n	n	u	n	n
O=S(=O)(c1cccs1)N1CN(C2CCCC2)c2nc3ccccc3nc21	n	u	n	u	n
C=CCNC(=S)NNC(=O)c1cc(O)ccc1O	n	n	n	4.65µM	n
SMILES	AMA1 RON2 block	Pf growth 48h	VACV mCherry inh	Pf growth 96h	VACV Venus inh
CC1CSc2n(-c3cccc(C(F)(F)F)c3)cc(-c3ccccc3)[n+]21 (stereo not drawn)	n	1.9µM	n	u	n
CCOC(=O)c1sc2nc(C)nc(Nc3ccc(OC)cc3)c2c1C	n	n	n	n	n
CC(=O)Nc1cccc(NC(=O)CSc2ccc(-c3ccco3)nn2)c1	n	u	x	9.3µM	x
COc1ccc(-n2c(Cc3cccn3C)nnc2SCC(=O)Nc2ccc(Cl)cc2)cc1	n	11.7µM	x	n	x
Cc1noc(C)c1CC(=O)N1CCOc2c(cc(-c3nc4ccccc4s3)cc2OC2CCOC2)C1 (stereo not drawn)	x	x	n	x	n
COC(=O)c1c(-n2c(C)cc(C=O)c2C)sc2c1CCCC2	n	10.4µM	n	u	n
CCN1CCCc2cc(CN(CCN3CCOCC3)C(=S)Nc3cccc(Cl)c3)ccc21	3.5µM	u	u	n	n
Cc1cc(C)nc(N/N=C/c2ccccc2)n1	n	n	x	n	x
Oc1ccc(/C=N/Nc2nc(-c3ccc(Cl)cc3)cc(C(F)(F)F)n2)cc1	n[11.6 µM]	u	11µM	u	11µM
COc1ccc(CNC(=O)c2cc3cc(C)ccc3n2C)cc1	x	x	u	x	n
COc1ccc(CNCCNC(=O)c2nonc2N)cc1OC	n	n	x	n	x
COc1cc(=O)n2c(c1C(=O)NCc1ccco1)CCN(Cc1c(F)cccc1F)CC2	x	x	n	x	n
COCCNc1oc(/C=C/c2ccccc2OC)nc1S(=O)(=O)c1ccccc1	n	9.28µM	x	7.38µM	x
CC(C)N(c1ccc(C=O)cc1)C(C)C	x	x	n	x	n
CSc1nnc(-c2ccccc2)c(-c2ccccc2)n1	n	11.7µM	x	u	x
COc1cc(NC(=O)N2CCC(CN3CCOCC3)CC2)cc(OC)c1OC	x	x	n	x	n
Cc1noc(C)c1CSCC(=O)Nc1nc(-c2ccc(F)c(F)c2)cs1	n	10µM	n	u	n
CC(=O)c1ccc(C(=O)N(Cc2cccnc2)c2nc3c(Cl)cccc3s2)cc1	x	x	n	x	n
Cc1ccc(C)c(N2CCN(C(=O)Cn3cnc4sc(C)c(S(=O)(=O)N5CCN(c6ncccn6)CC5)c4c3=O)CC2)c1	x	x	n	x	n
Cc1ccc(NS(=O)(=O)c2ccc(OCC(=O)Nc3cccc([N+](=O)[O-])c3)c(C)c2)cc1	n	u	u	15µM	u
CCOC(=O)COc1ccc(S(=O)(=O)c2ccc(OCC(=O)OCC)cc2)cc1	n	x	n	u	n
COc1ccc(NC(=O)Nc2ccccc2SC)cc1	n	n	n	5.86µM	n
CC(=O)NCCNC(=O)CCCc1nnc2n(CC(C)C)c(=O)c3sccc3n12	x	x	n	x	n
CSc1ccc(CCNC(=O)c2cc(C)nc3c2c(C)nn3-c2ccccc2)cc1	x	x	n	x	u
CCOc1ccc(CNC(=O)C2Cc3cc(S(=O)(=O)N4CCCCCC4)ccc3N2C(C)=O)cc1 (stereo not drawn)	x	x	n	x	n
SMILES	AMA1 RON2 block	Pf growth 48h	VACV mCherry inh	Pf growth 96h	VACV Venus inh
Cc1cc2oc(=O)cc(CN3CCCC3)c2cc1Cl	n	x	n	x	n
O=C(Nc1cccc(F)c1)C1CCN(S(=O)(=O)c2cccc3nsnc23)CC1	x	x	n	x	n
COC(=O)c1ccc(Cl)cc1NC(=O)NCc1c(-n2cccc2)sc2c1CCCC2	x	x	n	x	n
CCOC(=O)c1c(NC(=O)c2cc(=O)c3ccc(C)cc3o2)sc(C)c1C	x	x	n	x	n
Cc1ccc(S(=O)(=O)N2CC(=NO)C2)cc1	n	n	x	13.1µM	x
COc1ccc(-n2c(Cc3cccn3C)nnc2SCC(=O)Nc2ccccc2)cc1	n	11.7µM	n	u	n
CC(Oc1ccccc1)C(=O)Nc1nnc(S(=O)(=O)N2CCCCC2)s1 (stereo not drawn)	n	n	n	u	n
CN(C)S(=O)(=O)c1cccc(C(=O)Nc2ccccc2)c1	n	n	n	n	n
COc1ccc(C2CC(c3cccs3)=NN2C(=O)CSc2nc(=O)n3ccccc3n2)cc1 (stereo not drawn)	n	13µM	n	8.3µM	u
Cc1ccc(CNS(=O)(=O)c2c(C)nc3sc(C)cn3c2=O)cc1	x	x	n	x	n

Assay outcomes from PubChem BioAssay.
